Assay results reported in PubChem BioAssay.
Activity calls are given as the source filed them.

How the values were obtained:
[1] = target: Albumin (Bos taurus) (UniProt P02769); experiment: bovine serum albumin binders on microarray, profiling panel, artefact control for SMM control protein annotation, biochemical, small-molecule microarray, Alexa647 label, 635/667 nm fluorescence (AID 1118); conditions: BSA-A647 binding, fluorescence 635 nm, higher = more signal;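 note: score merges 667 nm emission intensity and signal-to-noise per printed compound spot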
Chain of Albumin (Bos taurus) (P02769 whole entry, looked up): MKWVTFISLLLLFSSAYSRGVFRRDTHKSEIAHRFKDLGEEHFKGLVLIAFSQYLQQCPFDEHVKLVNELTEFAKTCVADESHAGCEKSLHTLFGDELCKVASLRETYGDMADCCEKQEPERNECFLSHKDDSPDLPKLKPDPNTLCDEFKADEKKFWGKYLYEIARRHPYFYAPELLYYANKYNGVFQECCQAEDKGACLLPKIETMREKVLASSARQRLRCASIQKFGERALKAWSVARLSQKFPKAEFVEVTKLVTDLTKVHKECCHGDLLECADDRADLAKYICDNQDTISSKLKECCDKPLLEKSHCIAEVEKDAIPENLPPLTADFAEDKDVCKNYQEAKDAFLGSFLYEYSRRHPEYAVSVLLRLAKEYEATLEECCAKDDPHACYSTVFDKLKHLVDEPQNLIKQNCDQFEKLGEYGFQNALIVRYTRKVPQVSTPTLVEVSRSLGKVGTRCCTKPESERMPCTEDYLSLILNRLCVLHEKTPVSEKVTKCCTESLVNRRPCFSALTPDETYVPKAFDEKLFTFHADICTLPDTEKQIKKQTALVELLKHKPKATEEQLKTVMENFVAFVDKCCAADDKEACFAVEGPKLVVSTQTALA

[2] = small-molecule microarray binders of probe aXIP, primary screen, biochemical, NeuroSMM set, 635/667 nm fluorescence (AID 1119); conditions: higher = more signal, called active from +8 up or from −8 down;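 note: probe is the protein aXip251-270 applied at 1 µg/mL to compound-printed slides; binding of probe to printed compounds measured as 667 nm fluorescence plus signal to noise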
[3] = small-molecule binders of probe aNOTCH3, primary screen, biochemical, small-molecule microarray, 635/667 nm fluorescence (AID 1120); conditions: higher = more signal;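 note: probe is a biotin-tagged antibody raised against NOTCH3 rather than NOTCH3 protein; score merges spot fluorescence near 667 nm with spot signal to noise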
[4] = small-molecule binders of probe aNOTCH2, primary screen, biochemical, small-molecule microarray, 635/667 nm fluorescence (AID 1121); conditions: higher = more signal;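 note: score merges feature fluorescence read at 667 nm with its signal to noise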
[5] = target: Carbonic anhydrase 2 (Homo sapiens) (UniProt P00918); experiment: CAII small-molecule binders, profiling panel, biochemical, small-molecule microarray, Alexa647-labelled CAII (AID 1122); conditions: CAII-A647 binding fluorescence, higher = more signal
[6] = COS7 lysate on small-molecule microarray, probe aHis, 635 nm (AID 1123); conditions: COS7 cell lysate, fluorescence, higher = more signal;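 note: z-score combines 667nm fluorescence intensity with signal-to-noise per printed compound spot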
[7] = compound binding in COS7 lysate, probe aLAP1, primary screen, cell lysate, small-molecule microarray (AID 1124); conditions: probe aLAP1, fluorescence, higher = more signal;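 note: lysate comes from COS7 cells expressing LAP1 and is applied at 0.3 µg/mL; score merges spot fluorescence near 667 nm with signal-to-noise over triplicate slides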
[8] = test system: Sam68 (KHDRBS1); experiment: Sam68 small-molecule binders, primary screen, biochemical, small-molecule microarray, 635 nm fluorescence (AID 1125); conditions: small-molecule microarray binding, higher = more signal;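 note: score merges 667 nm channel intensity with signal to noise over triplicate slides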
[9] = test system: Chordin-like protein 2 (CHRDL2); experiment: CHRDL2 small-molecule binders, primary screen, biochemical, small-molecule microarray, 635 nm fluorescence (AID 1126); conditions: small-molecule microarray binding, fluorescence 635 nm; higher = more signal;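 note: printed compound slides probed with Chrdl2 protein at 4 µg/mL for 1 h at 4 C; score merges 667 nm emission intensity with signal to noise over three replicate slides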
[10] = target: Concanavalin-A (Canavalia ensiformis) (UniProt P02866); experiment: ConA small-molecule binders, primary screen, artefact control for SMM control protein annotation, biochemical, small-molecule microarray, Alexa647 label, 635 nm (AID 1127); conditions: ConA-A647 binding fluorescence, higher = more signal;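 note: z combines 667 nm emission intensity with signal-to-noise across three replicate slides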
Chain of Concanavalin-A (Canavalia ensiformis) (P02866 whole entry, looked up): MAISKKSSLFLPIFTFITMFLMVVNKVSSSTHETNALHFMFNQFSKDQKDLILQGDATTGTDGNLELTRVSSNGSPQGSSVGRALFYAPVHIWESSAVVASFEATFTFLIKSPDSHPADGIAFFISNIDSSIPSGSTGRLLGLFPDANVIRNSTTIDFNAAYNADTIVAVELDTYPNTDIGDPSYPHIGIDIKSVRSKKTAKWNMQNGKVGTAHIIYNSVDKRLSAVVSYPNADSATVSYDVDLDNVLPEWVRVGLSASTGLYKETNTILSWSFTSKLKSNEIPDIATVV

[11] = anti-His antibody binders, primary screen, artefact control for SMM control protein annotation, biochemical, small-molecule microarray, 635 nm fluorescence (AID 1128); conditions: anti-His Alexa647 antibody binding, higher = more signal;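 note: score merges feature fluorescence with signal-to-noise for each printed compound spot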
[12] = test system: Human papillomavirus type 1a E7 protein (residues 1-88); experiment: HPV1a E7 small-molecule binders, primary screen, biochemical, small-molecule microarray, residues 1-88, 635 nm (AID 1129); conditions: small-molecule microarray binding, fluorescence 635 nm; higher = more signal
[13] = target: Focal adhesion kinase 1 (Homo sapiens) (UniProt Q05397); experiment: small-molecule microarray binders of FAK, primary screen, biochemical, 635/667 nm fluorescence, BSA, DTT (AID 1130); conditions: PTK2 binding, 635 nm fluorescence, higher = more signal;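 note: composite of spot emission at 667 nm and signal to noise over triplicate slides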
Chain of Focal adhesion kinase 1 (Homo sapiens) (Q05397 whole entry, looked up): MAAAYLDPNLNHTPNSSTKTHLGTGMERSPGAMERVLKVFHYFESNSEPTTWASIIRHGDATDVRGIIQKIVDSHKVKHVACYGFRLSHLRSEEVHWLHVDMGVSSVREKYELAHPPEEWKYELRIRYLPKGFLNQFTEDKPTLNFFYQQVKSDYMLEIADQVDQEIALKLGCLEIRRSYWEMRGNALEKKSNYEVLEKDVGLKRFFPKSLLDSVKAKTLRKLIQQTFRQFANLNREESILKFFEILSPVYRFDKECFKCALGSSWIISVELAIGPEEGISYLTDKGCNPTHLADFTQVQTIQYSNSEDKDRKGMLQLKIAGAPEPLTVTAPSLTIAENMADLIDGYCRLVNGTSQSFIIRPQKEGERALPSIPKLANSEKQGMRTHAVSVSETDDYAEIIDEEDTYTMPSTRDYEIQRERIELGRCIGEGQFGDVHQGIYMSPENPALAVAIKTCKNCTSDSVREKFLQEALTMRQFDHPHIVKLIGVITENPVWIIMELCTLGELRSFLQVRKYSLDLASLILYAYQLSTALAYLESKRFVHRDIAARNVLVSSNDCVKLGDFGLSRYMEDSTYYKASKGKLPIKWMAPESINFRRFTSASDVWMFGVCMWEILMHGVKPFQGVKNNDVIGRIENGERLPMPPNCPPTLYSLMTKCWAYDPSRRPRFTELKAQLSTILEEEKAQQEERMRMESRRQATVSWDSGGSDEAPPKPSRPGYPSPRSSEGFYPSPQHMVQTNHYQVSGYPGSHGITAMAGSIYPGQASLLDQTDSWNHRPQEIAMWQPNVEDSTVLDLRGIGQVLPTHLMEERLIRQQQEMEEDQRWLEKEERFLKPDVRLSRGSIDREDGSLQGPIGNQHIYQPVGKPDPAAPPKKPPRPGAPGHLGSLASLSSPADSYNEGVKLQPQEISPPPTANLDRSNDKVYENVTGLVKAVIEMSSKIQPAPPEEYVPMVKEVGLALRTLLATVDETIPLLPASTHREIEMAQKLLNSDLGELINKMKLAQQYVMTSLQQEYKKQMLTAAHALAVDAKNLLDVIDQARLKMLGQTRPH

[14] = test system: Fibrinogen (Alexa647-labelled); experiment: fibrinogen binders on compound microarrays, profiling panel, artefact control for SMM control-protein annotation, biochemical, small-molecule microarray, 635/667 nm fluorescence (AID 1131); conditions: fibrinogen-A647 binding fluorescence, higher = more signal;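 note: z-score merges 667 nm fluorescence with per-spot signal-to-noise over triplicate slides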
[15] = target: Follistatin (Homo sapiens) (UniProt P19883); experiment: follistatin binders on small-molecule microarrays, primary screen, biochemical, small-molecule microarray, 635/667 nm fluorescence (AID 1132); conditions: FST binding, 635 nm fluorescence, higher = more signal
Chain of Follistatin (Homo sapiens) (P19883 whole entry, looked up): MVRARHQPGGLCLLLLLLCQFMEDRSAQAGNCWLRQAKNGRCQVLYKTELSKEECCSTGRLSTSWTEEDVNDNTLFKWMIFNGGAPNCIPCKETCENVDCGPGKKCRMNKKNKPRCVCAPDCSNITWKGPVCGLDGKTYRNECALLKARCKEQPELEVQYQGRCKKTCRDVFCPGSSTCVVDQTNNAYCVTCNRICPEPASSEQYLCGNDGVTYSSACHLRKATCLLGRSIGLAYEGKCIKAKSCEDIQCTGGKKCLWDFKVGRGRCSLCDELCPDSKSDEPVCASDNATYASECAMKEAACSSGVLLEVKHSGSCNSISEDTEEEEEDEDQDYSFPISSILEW

[16] = target: Fibroblast growth factor 2 (Homo sapiens) (UniProt P09038); experiment: FGF2 binders on small-molecule microarrays, primary screen, biochemical, small-molecule microarray, 635/667 nm fluorescence (AID 1133); conditions: small-molecule microarray binding, FGF2, fluorescence 635/667; higher = more signal
Chain of Fibroblast growth factor 2 (Homo sapiens) (P09038 whole entry, looked up): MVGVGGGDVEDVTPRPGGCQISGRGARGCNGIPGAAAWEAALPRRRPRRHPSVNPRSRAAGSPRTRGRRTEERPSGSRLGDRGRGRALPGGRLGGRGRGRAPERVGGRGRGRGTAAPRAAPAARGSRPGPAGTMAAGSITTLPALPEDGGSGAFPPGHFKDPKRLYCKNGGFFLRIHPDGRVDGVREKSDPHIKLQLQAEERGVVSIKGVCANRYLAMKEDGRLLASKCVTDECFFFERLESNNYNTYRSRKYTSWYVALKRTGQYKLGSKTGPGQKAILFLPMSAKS

[17] = mitochondrial membrane potential change in A549 cells, profiling panel, cell-based, JC-1 fluorescence, basal, 24 h, 100 nL (AID 1138); conditions: higher = more signal;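 note: A549 lung adenocarcinoma cells under basal conditions with no added stimulus; test concentration not given here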
[18] = test system: Lefty1; experiment: Lefty1 binders on small-molecule microarrays, primary screen, biochemical, small-molecule microarray, 635/667 nm fluorescence (AID 1139); conditions: small-molecule microarray binding, fluorescence 635/667; higher = more signal
[19] = test system: wheat germ agglutinin (Triticum aestivum), Alexa647-labelled; experiment: wheat germ agglutinin binders on compound microarrays, profiling panel, artefact control for SMM control-protein annotation, biochemical, small-molecule microarray, 635/667 nm fluorescence (AID 1140); conditions: WGA-A647 binding, 635 nm fluorescence, higher = more signal;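 note: score merges 667 nm feature emission with signal to noise over triplicate slides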
[20] = target: Luciferin 4-monooxygenase (Photinus pyralis) (UniProt P08659); experiment: firefly luciferase enzyme inhibitors, primary screen, biochemical, luminescence, purified enzyme, 2006 set (AID 1141); conditions: SteadyGlo luminescence, 30 min, higher = more signal, called active from +8 up or from −8 down;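 note: cell-free assay with purified firefly luciferase at 100 ng per well in PBS; test concentration not given here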
Chain of Luciferin 4-monooxygenase (Photinus pyralis) (P08659 whole entry, looked up): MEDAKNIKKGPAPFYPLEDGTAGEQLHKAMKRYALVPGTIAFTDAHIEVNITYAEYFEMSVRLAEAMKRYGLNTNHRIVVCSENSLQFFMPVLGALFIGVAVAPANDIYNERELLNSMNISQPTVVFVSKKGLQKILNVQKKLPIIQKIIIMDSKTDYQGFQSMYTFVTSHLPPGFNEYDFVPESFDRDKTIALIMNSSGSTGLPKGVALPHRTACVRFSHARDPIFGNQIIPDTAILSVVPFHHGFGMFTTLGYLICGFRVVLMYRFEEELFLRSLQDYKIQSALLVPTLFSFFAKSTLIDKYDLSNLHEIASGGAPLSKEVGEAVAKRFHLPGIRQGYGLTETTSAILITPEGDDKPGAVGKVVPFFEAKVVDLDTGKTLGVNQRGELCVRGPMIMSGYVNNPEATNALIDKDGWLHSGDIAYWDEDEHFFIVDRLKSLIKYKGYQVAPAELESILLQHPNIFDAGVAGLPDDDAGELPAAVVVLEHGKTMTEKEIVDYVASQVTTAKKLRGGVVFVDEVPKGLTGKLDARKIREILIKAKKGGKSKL

SMILES	composite z-score [1]	composite Z-score [2]	composite z-score [3]	composite z-score [4]	composite z-score [5]	composite z-score [6]	composite z-score [7]	composite z-score [8]	composite z-score [9]	composite z-score [10]	composite z-score [11]	composite z-score [12]	composite z-score [13]	composite z-score [14]	composite z-score [15]	composite z-score [16]	z-score [17]	composite z-score [18]	composite z-score [19]	z-score [20]
CCCCC(=C=CC[C@H](O)c1cccc(OCCO)c1)CCO	0.15	-0.434 (inactive)	-0.0699	-0.162	0.681	0.24	0.133	-0.319	-0.361	-0.245	0.0233	-0.282	0.44	-0.644	0.455	0.287	1.97	-0.103	-0.602	-0.835 (inactive)
CCOC(=O)C[C@H]1[C@H](OC(=O)c2ccc(-c3ccccc3)cc2)[C@@H](NC(=O)C2CCCCC2)c2cc(OCCCO)ccc2N1C(=O)c1ccc2ccccc2n1	0.821	-0.0871 (inactive)	0.0179	0.0055	-0.252	0.915	0.243	1.3	-0.625	0.814	0.549	1.14	0.347	0.433	0.349	-0.243	1.14	0.0309	0.388	-0.784 (inactive)
COc1ccc([Si](C)(C)[C@H]2[C@H](CC(=O)N(CCO)Cc3ccccc3)O[C@@]3(C(=O)N(Cc4cccc(N5C(=O)COc6ccccc65)c4)c4ccccc43)[C@@H]2C)cc1	-1.06	0.616 (inactive)	0.0961	-0.118	0.462	1.69	-0.045	0.897	0.81	1.06	1.11	0.965	1.45	0.147	1.05	1.52	-0.0909	1.26	0.528	-1.8 (inactive)
C=C(CCCC)/C(=C/C[C@@H](OC(=O)c1ccncc1)c1ccc(OCCO)cc1)c1cnc2ccccc2c1	0.26	-0.0966 (inactive)	0.135	-0.0859	0.948	0.814	2.07	1.03	1.44	1.15	0.921	0.775	-0.438	0.577	1.44	1.62	0.985	1.64	1.35	-2.3 (inactive)
CC(C)N1CC=CC23O[C@@H]4/C=C\CCCOC(=O)C4[C@H]2C(=O)N(CCCO)[C@@H]3C1=O (stereo not given in full)	-1.17	1.73 (inactive)	-0.249	-0.125	0.962	-0.0009	-0.745	-0.594	-1.72	-0.564	-0.936	-1.26	-0.134	-1.72	-0.995	-1.23	1.25	-1.42	-0.965	-1.38 (inactive)
